# Assay outcomes: PubChem, National Center for Advancing Translational Sciences (NCATS)
# Shown are actives, neighbours in structure and some others; about 10% of the full set was active somewhere.
# Six1-Eya2 inh: Six1/Eya2 interaction inhibition | Q15475+O00167 | AlphaScreen GST-Six1/His-Eya2 binding, biochemical; active compounds read low | activity change, % (test concentration not listed) | 0.56% of 360,000 active | AID 651725; in the data active = activity change below about -65%; inconclusive = mostly about -30% to -63%; also: % is scaled to controls: 0 for no effect and ±100 for the full control effect
# Target sequence (O00167 whole entry, looked up): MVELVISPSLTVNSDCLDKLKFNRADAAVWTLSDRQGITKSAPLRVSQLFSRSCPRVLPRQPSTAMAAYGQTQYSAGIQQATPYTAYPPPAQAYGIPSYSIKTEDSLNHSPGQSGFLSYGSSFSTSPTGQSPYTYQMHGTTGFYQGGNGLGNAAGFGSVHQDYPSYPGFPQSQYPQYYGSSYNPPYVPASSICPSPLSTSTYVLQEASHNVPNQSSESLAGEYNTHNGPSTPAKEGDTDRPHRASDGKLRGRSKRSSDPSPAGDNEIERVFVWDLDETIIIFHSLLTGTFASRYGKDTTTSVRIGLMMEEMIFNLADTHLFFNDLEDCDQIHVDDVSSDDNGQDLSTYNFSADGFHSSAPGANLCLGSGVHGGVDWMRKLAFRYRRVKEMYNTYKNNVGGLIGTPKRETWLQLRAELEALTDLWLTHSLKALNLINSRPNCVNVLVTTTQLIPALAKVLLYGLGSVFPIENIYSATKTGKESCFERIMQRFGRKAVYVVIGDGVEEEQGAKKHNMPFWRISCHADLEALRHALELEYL
# Target sequence (Q15475 whole entry, looked up): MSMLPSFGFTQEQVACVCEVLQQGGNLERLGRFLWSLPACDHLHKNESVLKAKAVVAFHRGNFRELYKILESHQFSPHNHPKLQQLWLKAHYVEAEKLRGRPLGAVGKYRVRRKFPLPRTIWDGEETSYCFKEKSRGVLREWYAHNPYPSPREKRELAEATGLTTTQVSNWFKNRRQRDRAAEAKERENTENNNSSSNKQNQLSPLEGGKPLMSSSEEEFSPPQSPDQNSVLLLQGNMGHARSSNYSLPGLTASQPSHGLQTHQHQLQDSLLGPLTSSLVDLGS
#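 Six1/Eya2 binding was read as AlphaScreen signal after compounds were pinned into GST-Six1 plus His-tagged Eya2 (5X stock 250/500 nM) in pH 8.0 Tris/NaCl/TCEP buffer, beads added, then incubated 1 h, 37 C, dark.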
# HP1b chromo inh: inhibitors of HP1-beta chromodomain binding to methylated histone tails | P83916 | AlphaScreen HP1-beta / biotin-H3K9me3 peptide binding | Potency, µM (doses to about 114 µM), inactives show at the highest dose activity change, negative = inhibition, most hits filed as inhibitors | 0.56% of 390,000 active | AID 540317; also: potency is read from the fitted curve at half-maximal effect; nearly all actives have a fitted effect of over 70% in size
#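 Compound inhibition of the preformed complex between 50 nM HP1-beta and 50 nM biotinylated H3K9me3 peptide was read by AlphaScreen. Buffer was PBS pH 7.4 with 0.01% Tween-20. Incubations ran 30 min at room temperature, with 10 ug/mL donor/acceptor beads.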
# CtBP-E1A blk: CtBP/E1A binding inhibition. AlphaScreen GST-E1A/His-CtBP binding, 1536-well; active compounds read low. activity change, % (test concentration not listed). 0.49% of 340,000 active; in the data active = activity change below about -65%; inconclusive = mostly about -30% to -63%; also: % is scaled to controls: 0 for no effect and ±100 for the full control effect
#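 Protein mix (5X: 125 nM each GST-E1A, His-CtBP) was incubated with pinned compound 2 h at 37 deg C in dark, in 50 mM Tris pH 8.0 buffer with 300 mM NaCl. Glutathione donor and nickel acceptor beads followed; AlphaScreen signal read after 1 h.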
# JMJD2A Tudor inh: JMJD2A Tudor domain (human) inhibition; O75164; 4.4% of 390,000 active; Potency, µM (titrated, usually from 114 µM), for inactives: at the highest dose activity change, negative = inhibition, usual class: inhibitors; AlphaScreen JMJD2A-Tudor / H3K4me3 peptide binding; also: potency is read from the fitted curve at half-maximal effect; % is scaled to controls: 0 for no effect and ±100 for the full control effect; nearly all actives have a fitted effect of over 50% in size
# G9a inh: blocks human histone lysine methyltransferase G9a | Q96KQ7 | G9a H3K9 monomethylation, AlphaScreen, 2 h | Potency, µM (highest dose often 102 µM), inactives show top-dose activity, negative = inhibition, actives largely listed as inhibitors | 8.8% of 350,000 active | AID 504332; also: potency is read from the fitted curve at half-maximal effect; % is scaled to controls: 0 for no effect and ±100 for the full control effect; nearly all actives have a fitted effect of over 75% in size
#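 G9a (20 nM) preincubated 15 min RT with compounds, then 500 nM biotinylated H3K9 peptide and 20 uM SAM added; 2 h RT reaction. Monomethyl-H3K9 product detected by AlphaScreen with anti-H3K9me1 antibody, streptavidin donor and anti-rabbit IgG acceptor beads.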
# BAZ2B block: blocks human BAZ2B. AlphaScreen BAZ2B-H3K14Ac peptide displacement. Potency, µM (doses to about 114 µM), for the others: at the top dose activity change, negative = inhibition, usual class: inhibitors. 4.4% of 360,000 active. AID 504333; also: potency is read from the fitted curve at half-maximal effect; % is scaled to controls: 0 for no effect and ±100 for the full control effect; nearly all actives have a fitted effect of over 60% in size
#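 Protein-peptide AlphaScreen: BAZ2B 50 nM, b-H3K14Ac 50 nM, 1x PBS pH 7.4 + 0.01% Tween-20. Preincubation 30 min RT; cpd 30 min RT (top 110 uM); beads 20 min RT, light-protected.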
# Active calls of the source: *; ? = inconclusive; · = no result given; [ ] = another dose, or the depositor's remark. Unless noted, calls follow the shape of the dose curve; as a rule, active = well fitted inhibition curve with a large enough effect; inconclusive = small, poorly fitted or top-dose-only effect; inactive = no such curve, though single readings can be large or run the other way.
SMILES,Six1-Eya2 inh,HP1b chromo inh,CtBP-E1A blk,JMJD2A Tudor inh,G9a inh,BAZ2B block
COc1cccc(CNC(=O)c2cc(S(=O)(=O)N3CCCCC3)cn2C)c1,·,7%[57 µM],·,-12%,-15%[59 µM],-10%
COC(=O)/C=C/C(=O)N1CCN(c2ccccc2C)CC1,4,17%,24,-19%,14%[59 µM],10%
O=C(Cn1cnc2cc([N+](=O)[O-])ccc2c1=O)NC(c1ccccc1)c1ccccc1,-9,25%,-6,-17%,14%[59 µM],-3%
Cc1ccc(NC(=O)CSc2nnc(C)n3c2cc2sccc23)c(C)c1,·,-6%,·,-18%,?,?
COc1ccccc1NS(=O)(=O)c1cccc(-n2c(O)c(C=Nc3ccccc3C(=O)O)c3ccccc3c2=O)c1,?,?,-11,56µM*,45µM*,40µM*
C[C@H](CO)N1C[C@H](C)[C@@H](CN(C)C)OCc2cnnn2CCCC1=O,-3,·,6,·,·,·
Cc1ccc(C(=O)C2=C(O)C(=O)N(Cc3ccco3)C2c2cccc(Br)c2)o1 (centres undefined),-16,-2%,-4,?,?,?
COc1ccc(NC(=S)N2CCN(S(C)(=O)=O)CC2)cc1,10,28%,6,-6%,42%,-10%
CCOC(=O)C(NC(C)=O)(Nc1ccc(S(=O)(=O)Nc2cc(C)nc(C)n2)cc1)C(F)(F)F (centres undefined),5,47%,4,5%,-23%,-3%
S=C(NCCCCN(Cc1ccc(Cl)cc1)c1ccc(Br)cn1)NCCCc1cnc[nH]1,·,25µM*,·,45µM*,·,·
O=c1[nH]ncc(NCc2ccc(Cl)cc2)c1Cl,19,23%,37,-4%,5%,-17%
O=c1[nH]c2ccccc2c(O)c1O,-11,?,-10,50µM*,0.71µM*,2%
COc1ccc(CCNCc2cc(C)n(-c3ccc(OC)cc3)c2C)cc1,-21,?,·,20µM*,-11%[2.33 µM],28µM*
O=C(Nc1nnc(-c2ccc(Cl)cc2)o1)C1=COCCO1,6,28%,-15,?,48%[59 µM],50µM*
CCN(Cc1ccccc1)C1CCN(Cc2ccccc2)CC1,-5,29%,5,-6%,71µM*,-24%
CC(C(=O)O)N1C(=O)/C(=C/c2cccn2C)SC1=S (centres undefined),-6,?,4,-7%,?,-27%
Cc1ccc(CN(C)C(=O)c2cc(COc3cccc(C(F)(F)F)c3)on2)o1,-9,3%,20,-22%,32µM*,-5%
Cc1cc(C)nc(Nc2ccc(N3CCCC3)cc2)n1,?,?,?,35µM*,?,28µM*
Cc1nc2cc(C(=O)O)ccc2n1-c1ccc(C(C)C)cc1,·,-6%,·,-27%,16µM*,?
O=C(N/N=C/C(Cl)=C/c1ccccc1)c1ccccc1F,2,-18%,?,-27%,32µM*,-16%
Cc1ccc(C(=O)Oc2cc(C)[nH]c(=O)c2[N+](=O)[O-])cc1,4,45%,10,-7%,-37%,-31%
Cc1cc(Br)ccc1SCC(=O)OCC(=O)NC1CC1,8,30%,-5,-22%,79µM*,79µM*
CCOC(=O)c1nc(Nc2ccc(C(=O)OC(C)C)cc2)c2ccccc2n1,·,24%,·,1%,-10%[59 µM],2%
COc1cc(/C=C2\CC/C(=C\c3ccc(OCCO)c(OC)c3)C2=O)ccc1OCCO,8,-2%,-11,-18%,45µM*,-21%
COC(=O)C1=C(C)NC(=O)/C1=C\c1ccc2c(c1)OCO2,-2,20%,-1,-6%,·,-29%
SMILES,Six1-Eya2 inh,HP1b chromo inh,CtBP-E1A blk,JMJD2A Tudor inh,G9a inh,BAZ2B block
CCOC(=O)c1c(/N=C/c2cc(OC)cc([N+](=O)[O-])c2O)sc(C)c1C,-15,?,-4,?,20µM*,50µM*
CC(C)(C)c1ccc(S(=O)(=O)NC(=O)C2(C)CCN2C(=O)CC2CCCCC2)cc1 (centres undefined),12,·,-20,·,·,·
Cc1nn(C(=O)c2c([N+](=O)[O-])cnn2C)c(C)c1Cl,5,27%,0,-10%,9%[59 µM],-1%
COCCn1c(-c2ccc(Br)cc2)csc1=Nc1cccnc1,-25,?,1,45µM*,40µM*,11µM*
COc1ccc(-c2nnc3ccc(SC(C)C)nn23)cc1OC,·,16%[57 µM],·,5%[57.1 µM],·,·
CCCCCOc1ccc(C2C(C(=O)c3ccc(C)o3)=C(O)C(=O)N2c2cc(C)on2)cc1 (centres undefined),-12,16%,-6,?,45µM*,-20%
Cc1ccc(C)c(Nc2nnc(-n3nc(C)cc3C)c3ccccc23)c1,·,12%,·,-3%,-5%[59 µM],-3%
Nc1[nH]c(C(=O)c2ccccc2)c(-c2ccc(Cl)cc2)c1C(=O)NCCc1c[nH]c2ccccc12,0,·,-24,·,·,·
CN(C)c1ccc(N=Cc2ccco2)cc1,?,16µM*,?,28µM*,10µM*,-108%
CCCOC(=O)CSc1nnc(-c2ccccc2)o1,·,52%,·,23%,-3%[59 µM],25%
Cc1ccccc1Nc1c(-c2ccco2)nc2c(C)cccn12,·,?,·,?,14µM*,25µM*
CCC(C)N1CCN(C(=O)c2cc(OC)cc(OC)c2)CC1 (centres undefined),3,?,9,20µM*,·,79µM*
O=C(Nc1ccc(F)c([N+](=O)[O-])c1)C(=O)c1c(O)[nH]c2ccccc12,0,11%,-9,-35%,28µM*,?
COc1ccc(CCN(C)C(=O)CSc2nc3ncc(Cl)cc3[nH]2)cc1OC,2,24%,-2,-10%,?,-1%
COc1ccc2nc(SCCN(C)C)[nH]c2c1,2,?,-3,-21%,?,50µM*
CN1C(C(=O)Nc2ccccn2)=C(O)c2sccc2S1(=O)=O,-5,10%,0,50µM*,?,50µM*
